Records with an inconclusive call do not appear. The source made the active and inactive calls. Unless noted, calls come from the whole dose curve; as a rule, active = well fitted curve in the direction sought with a large enough effect in the repeat runs; inconclusive = weak or mixed curves; inactive = no such curve, though single readings can be large; an effect the other way counts as inactive or inconclusive.
What was measured:
[1] = qHTS RealTime-Glo MT Cell Viability Assay in HEK293 cells - 8 hour (AID 1224887); note: top concentration of the series differs between compounds; nearly all actives have a fitted effect of over 50% in size
Method in brief: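 Luminescence readout at each listed time point; HEK293, 600 cells/well, RealTime-Glo MT reagent added with cells; compounds pinned (23 nL in DMSO) after 5 h at 37 C; continuous culture at 37 C.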

[2] = A CellTox Green Cytotoxicity Assay to monitor cytotoxicity in HEK293 cells - 16 hour (AID 1224888); note: nearly all actives have a fitted effect of over 35% in size
Method in brief: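 Read-out: fluorescence of a cell-impermeant cyanine dye staining DNA of dead cells, proportional to cytotoxicity. HEK293, 600 cells/well with reagent, compound (23 nL DMSO) added after 5 h; reads at 0, 8, 16, 24, 32, 40 h.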

[3] = A CellTox Green Cytotoxicity Assay to monitor cytotoxicity in HepG2 cells - 8 hour (AID 1224890); note: nearly all actives have a fitted effect of over 45% in size
Method in brief: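 HepG2, 600 cells/well premixed w/ CellTox Green; 5 h settle, 37 C/5% CO2; pintool cpd add (DMSO); 37 C, 40 h; fluorescence read at 0, 8, 16, 24, 32, 40 h.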

[4] = qHTS assay to identify small molecule antagonists of the estrogen receptor alpha (ER-alpha) signaling pathway using the BG1 cell line in the presence of 0.1 nM 17-beta-estradiol - cell viability counter screen (AID 1259241); note: nearly all actives have a fitted effect of over 40% in size
Method in brief: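 Viability in VM7Luc4E2 cells after 22 hr compound exposure under 0.1 nM 17beta-estradiol stimulation, by CellTiter-Fluor.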

[5] = qHTS assay to identify small molecule antagonists of the androgen receptor (AR) signaling pathway using the MDA cell line in the presence of 0.5 nM R1881 - cell viability counter screen (AID 1259242); note: nearly all actives have a fitted effect of over 45% in size
Method in brief: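 Live-cell protease fluorescence, CellTiter-Fluor, 30 min at 37C. Cells: MDA-kb2, 3,000/well, preincubated 5 hr. Compounds plus 0.5 nM R1881 final, 16 hr, 37C, 0% CO2.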

[6] = biological target: Androgen receptor (Homo sapiens) (UniProt P10275); experiment: qHTS assay to identify small molecule antagonists of the androgen receptor (AR) signaling pathway using the MDA cell line in the presence of 0.5 nM R1881 (AID 1259243); note: nearly all actives have a fitted effect of over 50% in size
Method in brief: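 MDA-kb2, MMTV-luc (AR/GR elements); 3,000 cells/well; cpd + 0.5 nM R1881 final; 16 hr 37C, 0% CO2; ONE-Glo 30 min RT; luminescence.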

[7] = qHTS assay to identify small molecule HDAC inhibitors (AID 1259364); note: potency is the fitted concentration of half-maximal effect;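 note: wild-type HCT-116 cells with endogenous class I/II HDAC activity; nearly all actives have a fitted effect of over 45% in size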
Method in brief: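 HCT-116 (wild type), 1,500 cells/well, overnight; compound 2 hr 37C 5% CO2; HDAC-Glo I/II reagent 30 min RT; luminescence readout.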

[8] = qHTS assay to identify small molecule HDAC inhibitors - cell viability counter screen (AID 1259365); note: series mostly up to about 92 µM; nearly all actives have a fitted effect of over 50% in size
Method in brief: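 Cytotoxicity was gauged in wild-type HCT-116 cells after a brief 2hr treatment with DMSO-dissolved compounds at 37C and 5% CO2, using CellTiter-Glo luminescence developed for 30min at room temperature.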

[9] = qHTS assay to identify small molecule agonists of the sonic hedgehog signaling (Shh) pathway - cell viability counter screen (AID 1259366); note: nearly all actives have a fitted effect of over 50% in size
Method in brief: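 Stable Gli1-Luc NIH/3T3 clone, 2,000 cells/well. Compound exposure 24hr at 37C. Read-out: CellTiter-Fluor fluorescence.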

[10] = qHTS assay to identify small molecule antagonists of the sonic hedgehog signaling (Shh) pathway - cell viability counter screen (AID 1259367); note: nearly all actives have a fitted effect of over 55% in size
Method in brief: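 Cytotoxicity was assessed in parallel with Shh reporter activity by measuring live-cell protease fluorescence (CellTiter-Fluor) in NIH/3T3 cells stably carrying Gli1-Luc, treated with compound under conditioned medium stimulation for 23 hr plus 1 hr reagent incubation.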

[11] = qHTS assay to identify small molecule agonists of the sonic hedgehog signaling (Shh) pathway (AID 1259368; calls by dose curve;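 note: NIH/3T3-derived 3T3Gli1-Luc cells carrying a stable Gli1-driven firefly luciferase reporter; series mostly up to about 92 µM; nearly all actives have a fitted effect of over 15% in size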)
Method in brief: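 Read-out: firefly luciferase luminescence from a Gli1 response element reporter stably integrated in NIH/3T3-derived 3T3Gli1-Luc cells, measured 30 min at room temperature after reagent addition. Compound exposure lasted 24 hr at 37 C, 5% CO2.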

[12] = qHTS assay to identify small molecule antagonists of the sonic hedgehog signaling (Shh) pathway (AID 1259369; calls by dose curve; note: nearly all actives have a fitted effect of over 45% in size)
Method in brief: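 Luminescence readout: firefly Luc under Gli1 response element in 3T3Gli1-Luc cells (NIH/3T3 clone). Antagonist mode, stimulation by conditioned medium; compound exposure 24hr at 37 C, 5% CO2.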

[13] = biological target: Estrogen receptor beta (Homo sapiens) (UniProt Q92731); experiment: qHTS assay to identify small molecule agonists of the estrogen receptor beta (ER-beta) signaling pathway (AID 1259377; active = well fitted activation curve with a large enough effect in the signal ratio in the repeat runs, not every such curve was filed as active; the % refers to the signal ratio)
Method in brief: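 Measured by fluorescence intensity from a B/G FRET beta-lactamase substrate (2 h, room temperature) in ER-beta-UAS-bla HEK293T cells treated with DMSO-dissolved compounds for 16 hr at 37C and 5% CO2.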

[14] = qHTS assay to identify small molecule agonists of the androgen receptor (AR) signaling pathway in the presence of an antagonist - cell viability counter screen (AID 1259379);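 note: MDA-kb2 human breast cancer cells carrying an MMTV luciferase reporter; series mostly up to about 92 µM; nearly all actives have a fitted effect of over 25% in size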
Method in brief: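 Viability counter screen: CellTiter-Fluor fluorescence, measured in the same wells as the luciferase read-out. MDA-kb2 cells, 3,000/well, with nilutamide at 3.0uM final and compounds at 15 concentrations, 16 hr at 37C, 0% CO2.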

[15] = qHTS assay to identify small molecule agonists of the estrogen receptor beta (ER-beta) signaling pathway - cell viability counter screen (AID 1259380); note: nearly all actives have a fitted effect of over 30% in size
Method in brief: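 Luminescence read-out (CellTiter-Glo, 30 min, room temp) taken in the same wells as the beta-lactamase reporter assay; ER-beta-UAS-bla HEK293T cells exposed to DMSO-dissolved compounds for 16 hr at 37C in 2% charcoal-stripped FBS medium.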

[16] = biological target: Androgen receptor (Homo sapiens) (UniProt P10275); experiment: qHTS assay to identify small molecule agonists of the androgen receptor (AR) signaling pathway in the presence of an antagonist (AID 1259381; calls by dose curve; note: nearly all actives have a fitted effect of over 15% in size)
Method in brief: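 Luciferase read-out (ONE-Glo, 30min room temperature) in MDA-kb2 MMTV-reporter cells; agonist mode run in presence of AR antagonist nilutamide, 3.0uM final. Compounds tested as 15-point series, 16hr exposure at 37C, 0% CO2.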

[17] = biological target: Estrogen receptor (Homo sapiens) (UniProt P03372); experiment: qHTS assay to identify small molecule antagonists of the estrogen receptor alpha (ER-alpha) signaling pathway using the BG1 cell line in the presence of 0.1 nM 17-beta-estradiol (AID 1259244); note: nearly all actives have a fitted effect of over 50% in size
Method in brief: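 Luminescence after ONE-Glo (30 min, room temperature) measured ERE-luciferase activity in VM7Luc4E2 cells treated 22 h with compound and 0.1 nM final 17beta-estradiol as stimulator.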

[18] = qHTS RealTime-Glo MT Cell Viability Assay in HepG2 cells - 0 hour (AID 1224889); note: nearly all actives have a fitted effect of over 50% in size
Method in brief: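 HepG2 suspension premixed with RealTime-Glo reagents is plated at 600 cells per well and left 5 h at 37 C/5% CO2. Compounds in DMSO then go in, and bioluminescence reflecting viable cell number is recorded over 40 h.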

[19] = qHTS assay to identify small molecule phospholipidosis (PLD) inducers (AID 1259344; active = well fitted curve in the direction sought with a large enough effect; an effect the other way counts as inactive or inconclusive)
Method in brief: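 Cells (HepG2, 900 per well) attach for 4 h, receive LipidTOX Red and compound together, incubate 24 h at 37 C, are fixed 30 min with paraformaldehyde/Hoechst, then imaged at one site per well.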

[20] = biological target: Estrogen receptor beta (Homo sapiens) (UniProt Q92731); experiment: qHTS assay to identify small molecule antagonists of the estrogen receptor beta (ER-beta) signaling pathway (AID 1259378; active = well fitted inhibition curve with a large enough effect in the signal ratio in the repeat runs, not every such curve was filed as active; the % refers to the signal ratio)
Method in brief: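 ER-beta-UAS-bla HEK293T (GripTite) cells in 2% charcoal-stripped FBS medium were preincubated 6 hr at 37C, dosed with compound, then stimulated with 1 nM E2 (final) for 16 hr; beta-lactamase reporter read by B/G FRET fluorescence after 2 hr substrate loading.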

Measured: Potency

Estrogen receptor (Homo sapiens), sequence (P03372 whole entry, looked up): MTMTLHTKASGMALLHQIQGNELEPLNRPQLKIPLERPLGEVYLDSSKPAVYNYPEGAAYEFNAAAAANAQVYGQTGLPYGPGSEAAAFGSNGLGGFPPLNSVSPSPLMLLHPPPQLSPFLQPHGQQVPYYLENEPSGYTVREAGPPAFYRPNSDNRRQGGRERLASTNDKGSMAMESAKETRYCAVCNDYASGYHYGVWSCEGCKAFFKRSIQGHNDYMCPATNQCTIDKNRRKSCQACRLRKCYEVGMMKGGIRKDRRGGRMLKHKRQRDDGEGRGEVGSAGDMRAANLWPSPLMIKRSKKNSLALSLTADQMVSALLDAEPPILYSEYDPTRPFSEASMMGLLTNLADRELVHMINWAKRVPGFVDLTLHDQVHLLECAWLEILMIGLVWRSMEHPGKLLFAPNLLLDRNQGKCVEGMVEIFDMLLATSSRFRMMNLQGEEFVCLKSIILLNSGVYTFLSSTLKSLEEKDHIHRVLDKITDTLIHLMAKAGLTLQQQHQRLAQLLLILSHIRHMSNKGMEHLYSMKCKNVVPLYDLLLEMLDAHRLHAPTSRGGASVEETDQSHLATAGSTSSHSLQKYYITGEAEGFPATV
Estrogen receptor beta (Homo sapiens), sequence (Q92731 whole entry, looked up): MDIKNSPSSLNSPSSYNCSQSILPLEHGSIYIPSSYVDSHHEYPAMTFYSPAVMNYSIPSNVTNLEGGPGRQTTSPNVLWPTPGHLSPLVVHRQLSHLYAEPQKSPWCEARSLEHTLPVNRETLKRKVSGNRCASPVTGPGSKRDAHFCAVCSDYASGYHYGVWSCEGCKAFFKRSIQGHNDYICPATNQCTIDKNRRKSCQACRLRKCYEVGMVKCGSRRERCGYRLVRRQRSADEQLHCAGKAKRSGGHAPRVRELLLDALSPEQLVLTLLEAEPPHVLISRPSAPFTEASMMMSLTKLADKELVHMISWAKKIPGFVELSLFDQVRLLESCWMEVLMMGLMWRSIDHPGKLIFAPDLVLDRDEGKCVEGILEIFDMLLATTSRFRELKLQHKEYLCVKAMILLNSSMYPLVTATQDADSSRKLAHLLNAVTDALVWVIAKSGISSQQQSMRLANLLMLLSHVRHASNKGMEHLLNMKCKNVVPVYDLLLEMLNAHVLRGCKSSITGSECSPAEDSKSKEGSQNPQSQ
Androgen receptor (Homo sapiens), sequence (P10275 whole entry, looked up): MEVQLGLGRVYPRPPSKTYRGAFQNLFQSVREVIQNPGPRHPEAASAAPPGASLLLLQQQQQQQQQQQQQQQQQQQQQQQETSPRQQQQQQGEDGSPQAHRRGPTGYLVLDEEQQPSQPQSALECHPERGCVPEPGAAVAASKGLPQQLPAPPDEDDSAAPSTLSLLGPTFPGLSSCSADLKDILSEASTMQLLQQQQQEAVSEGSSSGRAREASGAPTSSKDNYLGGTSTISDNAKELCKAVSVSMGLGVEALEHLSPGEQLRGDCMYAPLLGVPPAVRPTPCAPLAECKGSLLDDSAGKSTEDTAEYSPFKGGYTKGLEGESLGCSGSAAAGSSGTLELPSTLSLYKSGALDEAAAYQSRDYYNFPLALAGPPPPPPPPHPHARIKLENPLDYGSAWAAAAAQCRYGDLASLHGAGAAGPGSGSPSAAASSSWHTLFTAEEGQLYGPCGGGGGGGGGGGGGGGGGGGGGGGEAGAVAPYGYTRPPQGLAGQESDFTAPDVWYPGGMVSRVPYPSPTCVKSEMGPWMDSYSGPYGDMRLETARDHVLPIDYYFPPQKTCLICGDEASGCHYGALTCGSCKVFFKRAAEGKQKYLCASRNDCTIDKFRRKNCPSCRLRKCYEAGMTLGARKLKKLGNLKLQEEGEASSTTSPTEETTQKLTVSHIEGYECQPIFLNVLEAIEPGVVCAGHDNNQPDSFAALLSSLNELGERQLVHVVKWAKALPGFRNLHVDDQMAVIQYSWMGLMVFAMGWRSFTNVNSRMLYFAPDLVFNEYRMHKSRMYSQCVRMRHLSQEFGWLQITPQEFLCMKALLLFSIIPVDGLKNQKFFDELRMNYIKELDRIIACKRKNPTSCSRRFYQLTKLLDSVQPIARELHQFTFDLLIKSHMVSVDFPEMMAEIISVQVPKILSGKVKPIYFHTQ

C=CCOC(=O)CCCCCC
not listed: [17] | [18] | [19] | [20]
inactive: all other assays above

CC(=O)CCC1=C(C)CCCC1(C)C
not listed: [6] | [12] | [14] | [16] | [18] | [19] | [20]
inactive: all other assays above

ONc1ccccc1
active: [7] 27 µM
not listed: [6] | [10] | [13] | [16] | [18] | [19] | [20]
inactive: all other assays above

Cn1c(=O)c2c(ncn2CCO)n(C)c1=O
not listed: [3] | [6] | [9] | [16] | [17]
inactive: all other assays above

N#Cc1ccccc1O
not listed: [6] | [13] | [16] | [18] | [19] | [20]
inactive: all other assays above

CCC(C)C(=O)OCCc1ccccc1 (centres undefined)
not listed: [3] | [6] | [12] | [13] | [16] | [19] | [20]
inactive: all other assays above

COc1ccc2c(c1)c1c3n2CCN(C)C3=NCC1
not listed: [6] | [13] | [18] | [20]
inactive: all other assays above

C/C(=C1\CCOC(=O)S1)N(C=O)Cc1cnc(C)nc1N
not listed: [3] | [6] | [14] | [16] | [19] | [20]
inactive: all other assays above
